# PI5P4K alpha inh = blocks human PI5P4K alpha kinase activity; P48426; PI5P4Kalpha enzyme, ADP-Glo luminescence, 60 min; stronger effect = lower value; max response, %; 330,000 tested, 1.2% active; AID 652105; active means max response of -50% or lower; inconclusive means between -30% and -50%; inactive means -30% or higher; further: value at the top dose of about 77 µM; on the % scale 0 is the no-effect control and ±100 the full control effect
#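 Reactions run in 0.038 M HEPES pH 7.4, 0.28 mM EGTA, 0.1% CHAPS and 5% DMSO, with PI5P4Kalpha, substrate, compound and 5 microM ATP final, one hour at room temperature. Readout is ADP-Glo luminescence.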
# JMJD2A Tudor inh = JMJD2A Tudor domain (human) inhibition. O75164. AlphaScreen JMJD2A-Tudor / H3K4me3 peptide binding. Potency, µM (top dose mostly 114 µM), without a hit: at the top dose activity change, negative = inhibition, actives largely listed as inhibitors. 390,000 tested, 4.4% active; further: potency means the concentration at half of the fitted maximal effect; on the % scale 0 is the no-effect control and ±100 the full control effect; nearly all actives have a fitted effect of over 50% in size
# Target sequence (O75164 whole entry, looked up, the tested form may be a part): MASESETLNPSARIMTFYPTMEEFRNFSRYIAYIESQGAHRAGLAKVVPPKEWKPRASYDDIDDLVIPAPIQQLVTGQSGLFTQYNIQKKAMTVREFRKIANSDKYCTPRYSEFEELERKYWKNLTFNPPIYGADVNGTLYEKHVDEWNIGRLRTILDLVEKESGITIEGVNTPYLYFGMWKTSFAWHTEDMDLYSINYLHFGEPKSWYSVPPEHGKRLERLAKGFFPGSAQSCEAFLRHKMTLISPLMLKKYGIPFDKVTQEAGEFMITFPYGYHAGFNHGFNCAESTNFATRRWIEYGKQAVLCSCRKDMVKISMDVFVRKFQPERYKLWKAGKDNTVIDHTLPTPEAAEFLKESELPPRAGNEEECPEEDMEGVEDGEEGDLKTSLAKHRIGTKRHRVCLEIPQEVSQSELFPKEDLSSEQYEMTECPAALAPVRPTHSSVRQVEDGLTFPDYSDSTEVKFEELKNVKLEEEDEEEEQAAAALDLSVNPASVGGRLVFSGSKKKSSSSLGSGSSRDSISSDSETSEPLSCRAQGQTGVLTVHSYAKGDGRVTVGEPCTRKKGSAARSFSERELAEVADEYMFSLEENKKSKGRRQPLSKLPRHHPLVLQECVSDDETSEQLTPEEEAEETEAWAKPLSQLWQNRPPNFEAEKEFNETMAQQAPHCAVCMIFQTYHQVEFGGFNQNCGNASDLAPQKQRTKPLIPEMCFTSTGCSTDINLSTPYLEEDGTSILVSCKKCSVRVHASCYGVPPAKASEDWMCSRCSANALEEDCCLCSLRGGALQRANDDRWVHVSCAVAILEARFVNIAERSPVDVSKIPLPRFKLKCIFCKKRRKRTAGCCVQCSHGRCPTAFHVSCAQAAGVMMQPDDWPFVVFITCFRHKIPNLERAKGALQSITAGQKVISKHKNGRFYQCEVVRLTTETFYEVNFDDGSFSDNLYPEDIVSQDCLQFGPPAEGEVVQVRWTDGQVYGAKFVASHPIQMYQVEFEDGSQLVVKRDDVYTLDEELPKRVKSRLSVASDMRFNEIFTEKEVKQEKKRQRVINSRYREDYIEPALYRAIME
# PLK1 PBD inh = PLK1 (human) polo-box domain binding inhibition; 360,000 tested, 2.8% active; AID 720504; Potency, µM, for the others: max response, negative = inhibition, actives largely listed as inhibitors; Plk1 PBD binding of FITC phosphopeptide, fluorescence polarization; further: potency means the concentration at half of the fitted maximal effect; series mostly up to about 57 µM; on the % scale 0 is the no-effect control and ±100 the full control effect; nearly all actives have a fitted effect of over 65% in size
# G9a inh = G9a (human) methyltransferase inhibition. 350,000 tested, 8.8% active. Potency, µM (doses to about 102 µM), inactives show top-dose activity, negative = inhibition, actives largely listed as inhibitors. G9a H3K9 monomethylation, AlphaScreen, 2 h. AID 504332; further: potency means the concentration at half of the fitted maximal effect; on the % scale 0 is the no-effect control and ±100 the full control effect; nearly all actives have a fitted effect of over 75% in size
#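 Quantitative HTS format: methyltransferase activity on a biotin-tagged H3K9 peptide is measured by AlphaScreen, using a rabbit anti-monomethyl-H3K9 antibody with streptavidin donor and anti-IgG acceptor beads. Final levels are 20 nM enzyme, 500 nM peptide, 20 uM SAM; 2 h RT.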
# BAZ2B inh = inhibitors of human BAZ2B bromodomain; Q9UIF8; 360,000 tested, 4.4% active; AlphaScreen BAZ2B-H3K14Ac peptide displacement; AID 504333; Potency, µM (highest dose often 114 µM), inactives show at the top dose activity change, negative = inhibition, usual class: inhibitors; further: potency means the concentration at half of the fitted maximal effect; on the % scale 0 is the no-effect control and ±100 the full control effect; nearly all actives have a fitted effect of over 60% in size
#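 AlphaScreen displacement: compounds (up to 110uM) incubated 30 min at room temperature with a preformed 50 nM BAZ2B/50 nM biotinylated H3K14Ac peptide complex in PBS pH 7.4 with Tween-20. Donor and acceptor beads at 10 ug/mL final added, 20 min light-protected before reading.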
# HP1b chromo inh = HP1-beta chromodomain-methylated histone interaction inhibition; P83916; AlphaScreen HP1-beta / biotin-H3K9me3 peptide binding; Potency, µM (doses to about 114 µM), inactives show at the highest dose activity change, negative = inhibition, most hits filed as inhibitors; 390,000 tested, 0.56% active; AID 540317; further: potency means the concentration at half of the fitted maximal effect; nearly all actives have a fitted effect of over 70% in size
#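 AlphaScreen: HP1-beta (50 nM) preformed 30 min with biotin-H3(1-18)K9me3 peptide (50 nM) in PBS pH 7.4, 0.01% Tween-20. Compound added for 30 min at RT, then streptavidin donor/nickel chelate acceptor beads (10 ug/mL) for 30 min.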
# * = called active by the depositor; ? = inconclusive; · = no result shown; [ ] = dose if it differs, or a comment. An excerpt weighted towards active compounds, which were near 12% of everything screened. Unless noted, the call rests on the fitted dose curve; in most records, active means well fitted curve in the direction sought with a large enough effect; inconclusive means small, poorly fitted or top-dose-only effect, or another doubt; inactive means no such curve, though single readings can be large; an effect the other way counts as inactive or inconclusive.
SMILES,PI5P4K alpha inh,JMJD2A Tudor inh,PLK1 PBD inh,G9a inh,BAZ2B inh,HP1b chromo inh
COc1ccc(-c2cnnc(N/N=C/c3ccc(O)c(O)c3)n2)cc1,-14.4,39.8µM*,-8.2%,-7.7%,44.7µM*,-32.9%
CCC[N+](CC#CCO)(CC#Cc1ccccc1)CCC,4.8,3.1%,-0.3%,4.2%,-2.8%,16.3%
CCc1ccc(CC(=S)N2CCOCC2)cc1,0.4,-4.2%,-18.2%,3.9%,0.6%,61.0%
CCNC(=O)C1CCCN(C(=O)c2ccc(C(=O)OC)cc2)CC1 (configuration not stated),-3.0,·,4.0%,·,·,·
COc1ccc2cc(-c3[nH]ncc3CN3CCCN(c4ccccc4)CC3)ccc2c1,3.0,35.5µM*,-0.7%,·,31.6µM*,20µM*
O=C(O)CCN1C(=O)/C(=C\c2ccc(-c3nc4ccccc4s3)o2)SC1=S,-27.5,3.98µM*,8.44µM*,?,?,17.8µM*
Cc1c(C#N)c2ccccc2n1CC(=O)N1CCCc2ccccc21,-9.0,-12.3%,-15.7%,3.4%,-3.5%,11.8%
COc1cc(C(=O)NC(=S)N(CCc2ccccc2)CCc2ccccc2)cc(OC)c1OC,23.0,-23.6%,-3.1%,8.7%[59 µM],8.91µM*,1.9%
NC(=O)C1CCN(c2nc(-c3ccc4c(c3)OCCO4)cs2)CC1,·,-18.6%,·,2.0%[12.7 µM],?,44.7%
CC(=O)c1ccc(NC(=O)c2sc(-n3nc(C)c(Cc4ccc5c(c4)OCO5)c3C)nc2C)cc1,·,79.4µM*,·,-17.1%[59 µM],-31.1%,12.0%
O=[N+]([O-])C1=CC=C2C(=NC3(CCCCC3)N2O)C1=NCCc1ccccc1,-8.6,-12.8%[11.4 µM],?,7.08µM*,-23.7%,-22.2%
Cc1ccc(CN(C(=O)c2ccc(OCC(C)C)cc2)c2ccccn2)o1,·,-12.3%,·,-27.2%[59 µM],7.7%,19.8%
CC1CCN(c2ccc(-c3nc(C(C)C)no3)cc2[N+](=O)[O-])CC1,·,-15.9%,·,-31.8%[59 µM],-25.8%,37.0%
O=C(O)CC(C(=O)OCCOc1ccccc1)N1CCOCC1 (configuration not stated),0.9,?,0.8%,79.4µM*,-19.2%,11.6%
CCOC(=O)c1c(NC(=O)C(C)Sc2cn(CCNC(=O)c3ccc(OC)cc3)c3ccccc23)sc2c1CCC2 (configuration not stated),·,-29.9%,·,?,?,-0.6%
Cc1ccc(C2C3=C(CC(C)(C)CC3=O)N=C3c4ccccc4C(=O)C32)cc1 (configuration not stated),-6.5,44.7µM*,-9.7%,5.01µM*,15.8µM*,?
Nc1ccc2nc(-c3ccc(-c4nc5ccc(N)cc5[nH]4)cc3)[nH]c2c1,-24.0,-33.3%,1.0%,5.2%,?,19.0%
CCN(CC)c1ccc(NC(=O)c2sc3ccccc3c2Cl)cc1,·,11.2µM*,·,5.01µM*,11.2µM*,?
Cc1cc(C)nc(NNC2=CC(=[N+]3CCCC3)CCC2)n1,0.5,3.16µM*,-20.8%,?,-7.8%,?
CCNc1nc(NCC)n2c(SCC(=O)Nc3ccccc3F)nnc2n1,-1.8,-10.5%,11.9µM*,-13.3%[0.501 µM],7.9%,-13.6%
Cc1cccc2sc(NC(=O)Cn3cccc3)nc12,5.6,?,4.4%,44.7µM*,?,5.4%
CCOC(=O)C1CCN(S(=O)(=O)CCNC(=O)c2cccc(OC)c2)CC1,2.4,-12.3%,-7.1%,17.8µM*,-1.4%,11.1%
CCOc1ccc(NS(=O)(=O)c2ccc3[nH]cc(C(=O)N4CCCC4)c(=O)c3c2)cc1,·,-17.0%,·,?,·,32.0%
CC1CN(C(=O)COC(=O)c2cc(=O)[nH]c3ccccc23)CC(C)O1 (configuration not stated),3.0,·,0.3%,·,·,·
COc1cccc(-c2nc(N3CCCCC3)c3ccccc3n2)c1O,3.0,35.5µM*,-6.8%,·,·,?
SMILES,PI5P4K alpha inh,JMJD2A Tudor inh,PLK1 PBD inh,G9a inh,BAZ2B inh,HP1b chromo inh
Cc1ccc(CNC(=O)CSc2nc(=O)[nH]c3c2CCCC3)cc1,·,-9.4%,·,4.8%[59 µM],-9.5%,-2.5%
Cc1ccccc1NS(=O)(=O)c1cc(C(=O)NCc2ccncc2)ccc1Cl,-2.3,-5.1%,-6.3%,44.7µM*,-23.5%,42.2%
CC[N+](CC)(CC#Cc1ccccc1)CC(=O)c1ccc(Cl)cc1,-3.6,-23.2%,-2.8%,7.08µM*,-7.2%,10.7%
CC1CCN(CC(O)COCCOc2ccc(Br)cc2)CC1 (configuration not stated),2.7,3.9%[57.1 µM],-4.2%,18.2%[59 µM],9.4%,46.9%
S=c1[nH]nc(-c2cc(-c3ccccc3)n[nH]2)n1/N=C/c1ccc(Br)s1,-13.3,?,?,28.2µM*,56.2µM*,?
Cc1ccc(-n2c(=O)c3c(cnn3C)n(CC(=O)Nc3cc(C)ccc3C)c2=O)cc1,·,-2.0%,·,0.6%[59 µM],-1.1%,41.7%
O=C(N/C=C\c1ccccc1)NCc1ccc(Cl)cc1Cl,7.0,-12.6%[57.1 µM],21.2µM*,25.1µM*,-0.9%,-12.5%
CCCOc1ccc(CN(C(=O)c2cc(=O)c3ccc(C)cc3o2)C2CCS(=O)(=O)C2)cc1 (configuration not stated),·,-25.7%,·,-45.5%[59 µM],-22.5%,2.3%
O=C1Cc2cccc(=O)c(O)c2C(=O)O1,-25.9,·,?,·,·,·
O=C(Cn1cc(CNC(=O)c2ccccc2)nn1)Nc1cc(C(F)(F)F)ccc1Cl,·,-19.9%,·,·,·,·
COCCn1c(C)cc(C2=NNC(=Nc3ccccc3F)SC2)c1C,-23.2,89.1µM*,-16.1%,7.94µM*,?,-24.2%
COc1ccccc1CN1COc2ccc3c(C)cc(=O)oc3c2C1,·,-1.7%,·,?,-16.6%,30.0%
COc1ccc(S(=O)(=O)Nc2ccc(N3CCOCC3)cc2)cc1[N+](=O)[O-],3.0,-15.4%,-7.2%,44.7µM*,-29.8%,33.3%
C=CCOc1ccc(C(=O)Nc2ccccc2C(=O)NCc2cccnc2)cc1,-7.9,-18.6%,2.0%,70.8µM*,-11.6%,8.0%
Clc1ccc(-c2cc3ncc4c(n3n2)-c2ccccc2OC4)cc1,·,0.0%,·,-35.4%[59 µM],-3.8%,39.1%
COc1ccc(N2CCN(C(=O)CCCNC(=O)Cn3cnc4sc(C)c(C)c4c3=O)CC2)cc1,-3.2,-17.2%,-15.0%,50.1µM*,-2.9%,16.3%
CCN1CCN(CCCNC(=O)Cn2nc(C)n3c(cc4c(OC)cccc43)c2=O)CC1,·,-5.8%,·,-2.4%[59 µM],0.4%,28.8%
Cc1[nH]c2ccccc2c1C1(O)C(=O)N(Cc2ccccc2)c2ccc(Br)cc21 (configuration not stated),·,?,·,?,?,-15.4%
Nc1cccn2c(-c3ccc(Cl)cc3)cnc12,-20.7,-5.3%[11.4 µM],26.7µM*,50.1µM*,50.1µM*,?
O=c1cc(O)c2ccc(O)cc2o1,-50.4*,-6.8%,-8.4%,18.3%[59 µM],-6.1%,21.1%
